Autofluor counter: counter-screen for toxin protease inhibitors: compound fluorescence; 3.1% of 360,000 active; fluorescence intensity (no concentration beside the values); compound autofluorescence counterscreen, microsphere flow cytometry; hits give high values; in the data active = fluorescence intensity above about 16000; inconclusive = no clear call, values can overlap the other calls
3CLpro inhibitor: SARS-CoV 3CLpro protease inhibition. P0C6X7. recombinant SARS-CoV 3CLpro, quenched FRET peptide cleavage. inhibition, % at 6 µM. 0.14% of 290,000 active. AID 1706; in the data active = inhibition above about 12%
Anthrax LF inh2: inhibitors of Bacillus anthracis lethal factor protease; inhibition, % at 10 µM; multiplex microsphere protease cleavage assay, LF; P15917; 0.12% of 360,000 active; note: plate controls were buffer without enzyme for full effect and enzyme alone for no effect
BoNT-A LC inh2: BoNT A light chain protease inhibition; multiplex microsphere protease substrate cleavage, flow cytometry; inhibition, % at 10 µM; 0.17% of 360,000 active; note: plate controls were buffer without enzyme for full effect and enzyme alone for no effect
BoNT F protease: BoNT F light chain protease inhibition; 0.22% of 360,000 active; Multiplex microsphere protease cleavage assay, flow cytometry; inhibition, % at 10 µM; in the data active = inhibition above about 35%, passing the limit was not always enough; inconclusive = no clear call, values can overlap the other calls; note: plate controls were buffer without enzyme for full effect and enzyme alone for no effect
The depositor's hits bear a star; ? = inconclusive; nt = not tested or not shown; + = active, no number; ! = repeats disagree. Most compounds without a hit are left out; they make up all but 3.5% or so of the library. Cut-off read from the data, not from the text of the source, unless noted: active = inhibition above about 30%; inconclusive = no clear call, values can overlap the other calls; inactive = below that.

SMILES | Autofluor counter | 3CLpro inhibitor | Anthrax LF inh2 | BoNT-A LC inh2 | BoNT F protease
O=C(CCN1C(=O)/C(=C/c2cccc(Br)c2)SC1=S)NNC(=O)c1cccnc1 | 16764* | 0 | -3 | -1 | -4
CC(C)C(NC(=O)COc1ccc2ccccc2c1)C(=O)N/N=C/C=C/c1ccccc1 (centres undefined) | 22567* | 1 | 2 | -1 | -1
CC1CCN(S(=O)(=O)c2cccc(C(=O)N(C)C3CCS(=O)(=O)C3)c2)CC1 (centres undefined) | 3819 | 1 | -2 | 0 | -11
COc1ccc(CCNC(=O)CSCc2ccc([N+](=O)[O-])cc2)cc1 | 2142 | -2 | 0 | 0 | 2
COc1cnc(-c2ccccn2)nc1Sc1ccccc1Cl | 16715* | 7 | -4 | -2 | -6
O=C(Nc1ccc(Cl)cc1)Nc1ccc(N2CCCC2)c(S(=O)(=O)Nc2ccccc2Cl)c1 | 2749 | 7 | -2 | 0 | -12
COc1ccc(C(=O)Nn2c(C)ccc2C)cc1OC | 2206 | 2 | -17 | 2 | -31
O=C(c1ccccc1-c1nc(-c2ccccc2)no1)N1CCOCC1 | 18009* | -1 | -4 | 4 | 4
O=C(NCc1ccccc1)c1cccn(Cc2cccc(Cl)c2)c1=O | 3907 | 1 | -7 | 4 | 11
Nc1c(-c2cccs2)cnn1-c1nc(-c2ccc(F)cc2)cs1 | 15352 | -5 | -2 | 2 | 1
CC(C)(C)OC(=O)N1CCCC1C(=O)N1CCc2ccccc21 (centres undefined) | 16582* | 1 | -25 | ? | 14
CCN(CC)c1nc(C(N)=O)cc(-c2ccccc2)n1 | 4887 | 6 | -2 | 0 | -5
CC(C)(C)c1ccc(-c2nc(C=O)c3ccccn23)cc1 | 18863* | -6 | 21 | ? | 21
CC(C)NS(=O)(=O)c1ccc(NC(=O)CCc2ccccc2)cc1 | 21469* | 0 | -6 | 4 | 6
CSc1ccc(Cl)c(C(=O)N2CCOc3ccccc32)c1 | 4192 | -1 | 11 | -2 | ?
COc1ccc(C(CNC(=O)COc2ccc(F)cc2Cl)N2CCCCC2)cc1 (centres undefined) | 3519 | nt | -2 | 0 | -3
CC(C)(C)c1ccc(C(=O)NC(=S)NCC2CCCO2)cc1 (centres undefined) | 2629 | 4 | 1 | 1 | -1
COC(CNC(=O)c1ccc2c(c1)nc(C)n2-c1cccc(F)c1)OC | 21945* | 6 | 1 | -5 | -4
Cc1ccc(CNC(=O)c2ccccc2N)cc1 | 19203* | -1 | 0 | 1 | 1
CCOc1ccc(-c2cc(CCCC(=O)NCCc3ccccc3)no2)cc1 | 3902 | -4 | -1 | 0 | 2
O=C(O)c1ccc(-c2cccc(Cl)c2)o1 | 23409* | -3 | 0 | ? | 3
COC(=O)Cc1ccc(NC(=O)c2ccc(C)c(C)c2)cc1 | 24555* | 1 | -1 | -2 | 0
CCCCN1C(=O)NC(=O)C2(Cc3c(nc4c(C)cccn4c3=O)N3CCc4ccccc4C32)C1=O (centres undefined) | 9271 | -5 | -8 | -1 | 0
Cc1ccc(OCCCCn2ccnc2)c(Cl)c1 | 19999* | -1 | -15 | 7 | 8
COc1ccc2sc(NCc3ccccc3)nc2c1 | 5175 | -11 | -4 | 0 | -2
SMILES | Autofluor counter | 3CLpro inhibitor | Anthrax LF inh2 | BoNT-A LC inh2 | BoNT F protease
Cc1ccc(S(=O)(=O)Cc2ccc(C(=O)N3CCC4(CC3)OCCO4)o2)cc1 | 20005* | -6 | -3 | 1 | 2
O=c1[nH]cnc2c1ncn2C1OCC(O)C(O)C1O (centres undefined) | 4356 | nt | 4 | 0 | -13
CN(Cc1cccs1)C(=O)C1CCN(S(=O)(=O)c2ccccc2)CC1 | 6674 | nt | 8 | 1 | -6
CCOc1ccc(N(CC(=O)NCC(C)C)S(C)(=O)=O)cc1 | ? | 3 | 1 | 0 | -1
CN(c1ccccc1C(=O)N1CCCC1)S(C)(=O)=O | 4702 | -6 | -7 | -1 | ?
CC(C)NC(=O)NC(=O)COc1ncnc2sccc12 | 9837 | -2 | -4 | 0 | -11
CC(=O)Nc1cccc(N2CCCC2=O)c1 | 25393* | 1 | 0 | -6 | -8
Cc1cc(N2CCN(c3ccccc3)CC2)nc(N)n1 | 20567* | 1 | 1 | ? | -2
COc1ccccc1N1CCN(C(=O)CSc2nc3ncnc(N)c3[nH]2)CC1 | 5596 | -2 | 4 | 0 | 0
COc1ccc(OC)cc1 | 4093 | nt | 0 | 0 | -8
CC(C)N(Cc1nc(-c2ccc(Cl)cc2)no1)C(=O)C(c1ccccc1)c1ccccc1 | 15639 | 1 | -1 | 2 | 2
Clc1ccccc1Nc1ncnc2c1nnn2Cc1ccccc1 | 16216* | 4 | -5 | ? | -2
CCn1c(NC(=O)c2ccco2)c(-c2ccccc2Cl)c(=O)c2ccccc21 | 23199* | 2 | 3 | 1 | 5
CSc1ccc(S(=O)(=O)NCc2ccccc2)cc1 | 22207* | 0 | 0 | 1 | 2
CCOC(=O)c1cnc(-n2nc(C)cc2C)nc1N(C)C | 22817* | -1 | -1 | 0 | 2
O=C(O)c1ccc2nc(CO)[nH]c2c1 | 3875 | -7 | -3 | 0 | 2
Cn1c(=O)[nH]c(=O)c2c1nc(CN1CCN(c3cccc(Cl)c3)CC1)n2CCN1CCOCC1 | 20987* | 5 | 3 | ? | 8
CCOc1ccccc1N1CCN(CC(=O)Nc2cc(C)on2)CC1 | 3353 | 4 | -1 | -1 | -6
COc1ccc(C(=O)CSc2nnc(Cc3ccccc3)o2)cc1 | 5554 | 2 | -6 | 0 | 6
O=C(Nc1cccc(C(F)(F)F)c1)c1n[nH]c(Cn2cncn2)n1 | ? | -1 | ? | ? | -38
c1ccc(C[n+]2csc3ccccc32)cc1 | 7813 | 0 | -9 | -1 | -9
CCN1/C(=C/c2ccc3cc(C)ccc3[n+]2CC)Sc2cc(C)c(C)cc21 | 8339 | -35 | -62 | 49* | -93
COc1ccc(C)cc1NC(=O)CSc1nnc(-c2ccccn2)n1Cc1ccco1 | 21479* | 6 | -1 | ? | -8
O=S(=O)(c1ccccc1)c1cnc(-c2cccnc2)nc1-c1ccccc1 | 22391* | -3 | -1 | 0 | -1
O=C(Nc1cccc(Cl)c1Cl)C1CCN(c2ncccn2)CC1 | 22389* | 0 | -1 | -9 | -12
O=C(NCCC1=CCCCC1)C(=O)NCc1ccccc1Cl | 16906* | -3 | 1 | ? | -5
CCc1ccc(NC(=O)c2ccnc(C(C)(C)C)c2)cc1 | 24202* | -3 | -2 | -1 | -2
O=C(NC(NCc1ccccn1)(C(F)(F)F)C(F)(F)F)c1ccco1 | 22419* | -3 | 2 | 0 | 0
COc1ccc(CC(C(=O)Nc2cc(C)ccc2C)/C(N)=N/O)cc1 (centres undefined) | 16939* | -1 | -2 | -1 | -1
